Experimental data taken from the supplement of paper PMC6555819.

How the values were obtained:
Assay in all cases: PBM binding z-score (relative to random genomic background probes); higher = stronger binding; sequences stand for … in GC…GCGATTGACAGCGTAGAATGAAGG
[1] = system: PPARg:RXRa DBDmut IVT, anti-RXR (DBD mutation: RXRa K156A/R161A, NR concentration 270 nM, RXRa partner concentration 90 nM)
Method in brief: (§1)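 Scanned fluorescence from custom Agilent 4×180K protein-binding microarrays was regression-normalized. Binding z-scores use random background probes as reference. Ligand-free nuclear receptor dimers were incubated on the arrays for 1 h and detected with antibodies against each partner (one per run).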

[2] = system: PPARg:RXRa IVT, anti-PPARg (NR concentration 270 nM, RXRa partner concentration 90 nM)
Method in brief: as §1

[3] = system: PPARg DBDmut:RXRa IVT, anti-PPARg (DBD mutation: PPARg1 K132A/R137A, NR concentration 270 nM, RXRa partner concentration 90 nM)
Method in brief: as §1

[4] = system: PPARg DBDmut IVT, anti-PPARg (DBD mutation: PPARg1 K132A/R137A, NR concentration 270 nM)
Method in brief: as §1

[5] = system: PPARg homodimer (NR concentration 180 nM)
Method in brief: as §1

[6] = system: PXR:RXRa (NR concentration 270 nM, RXRa partner concentration 90 nM)
Method in brief: as §1

[7] = system: PXR homodimer (NR concentration 270 nM)
Method in brief: as §1

[8] = system: RARa:RXR (NR concentration 270 nM, RXRa partner concentration 90 nM)
Method in brief: as §1

[9] = system: RARa homodimer (NR concentration 270 nM)
Method in brief: as §1

[10] = system: RARb:RXRa (NR concentration 270 nM, RXRa partner concentration 90 nM)
Method in brief: as §1

Sequence	PBM binding z-score [1]	PBM binding z-score [2]	PBM binding z-score [3]	PBM binding z-score [4]	PBM binding z-score [5]	PBM binding z-score [6]	PBM binding z-score [7]	PBM binding z-score [8]	PBM binding z-score [9]	PBM binding z-score [10]
CCTAGCAGGCCAGGGTCACTAAAGCATTTCGCTT	0.051	0.519	-1.03	-1.22	0.403	2.21	-0.725	2.96	-0.568	2.35
CCGACTGGGGCATAAGGTAACCATAAGCCAGCCC	2.94	2.7	-0.714	-0.986	0.375	-0.534	-0.805	0.0245	-0.0601	0.594
CTACCATGGTGAACAAGGTCGTTGATTACTATTC	0.666	0.434	0.343	0.226	0.387	1.56	0.655	1.43	0.262	0.627
CGAACTAGGTCATTGACAGGACAGTGTATAGTAA	7.92	8.25	2.44	1.65	2.13	1.67	0.281	2.47	0.571	3.63
CGAACTAGGTCATCGACAGGACAGTGAATAGTAA	8.14	8.42	4.29	4.27	2.79	1.76	0.984	2.53	2.3	3.88
ACTATTAGTTGAGACGAGGGCAACCGATAGGTTG	0.0589	0.536	0.785	0.574	0.059	1.64	0.413	0.859	0.982	1.24
TCTTCTAGGTCAACGATGGTCAGCTAATCTGCTA	7.21	7.26	2.6	3.07	2.69	2.23	0.345	2.8	1.21	4.31
TCTTGTAGATCACTAGAGGTTAAGAAAGTGCGCT	1.81	1.16	1.46	0.897	0.0426	3.04	0.56	1.74	0.205	1.03
TAGCCTAGGACAGATCGGGCCAGTATACGCTATA	-0.993	-0.151	-0.673	0.0562	-1.15	-0.732	-0.768	-0.695	-1.42	-0.928
CCACGGAGGACAACAGGAGGTCAGAGCTGCCAGA	-0.448	0.453	-0.512	-0.952	1.79	2.21	0.52	2.53	1.2	2.99
CCGACTGGGGCAGAAAGGTTACCATGCCATCCGG	1.38	2.43	-1.53	-1.09	0.386	0.882	-0.381	1.61	-0.141	2
GATACAGGGTCGAGGCCAGAGTACGCGTATTGAT	-0.175	0.711	-0.769	-0.92	0.109	0.68	-0.735	1.37	-0.498	1.91
TCTAGTTGCTCAAAGGTCACACACTCGAAATGCG	2.7	3.98	1.38	1.19	3.79	5.31	1.24	5.48	2.63	4.94
CCTACTGGGCCAAAATGGTCATTGATGCCGATAA	2.55	2.95	-0.67	-0.0275	0.212	-0.439	-0.289	0.45	0.0345	0.172
ACTATTAGTAGACTTAGGGCAACCGATACGACGC	0.187	0.601	0.838	1.02	0.603	0.0648	0.218	0.0539	0.917	0.609
AGAATGAGATTATACGTAGATCAGGGAAGAAAGT	-0.76	-0.334	0.931	0.37	-0.24	-0.502	0.417	-0.447	0.366	-0.409
CTCGAAAGGCCGTGCTCAGGTGAGTATACCAAAC	-0.523	-0.175	-0.959	-0.325	-1.11	-0.568	-0.631	-0.118	-0.796	1.05
GGAACGAGGGCAAAGTTGATAGGATCTGTCGACG	3.81	4.2	0.474	-0.389	0.743	1.31	0.619	1.58	0.0143	2.41
TCTTGTAGTTCAGCAGGTTAAGAAAGCTGGCCAA	1.37	0.541	-0.927	0.25	0.434	0.887	0.352	1.18	0.277	1.76
TGTCAAAGTTCAAAGGTAAAGTAAGTATCCACAC	0.197	4.58	1.35	1.98	3.26	5.75	3.72	5.81	1.83	5.07
CAAACTAGGTCAAGAGCTCAAAGTCCGCTTCCCG	8.17	8.44	4.03	2.91	2.57	1.06	-0.169	2.14	0.0982	3.99
AGTCAAAGTTCATGTAGGTAACGTAAGATATGCT	0.795	4	1.62	2.1	3.26	5.3	5.21	3.76	0.859	4.81
CCTATTAGTTGACCAGAAGGGCAACCGAAGCTCG	0.319	0.518	-0.0786	0.481	1.64	0.463	0.906	0.452	2.07	1.61
AGTCAAAGTTCAATAGGTAACGTAAGATTCAGCT	1.07	3.4	1.2	1.2	2.73	4.19	3.15	3.34	1.83	4.8
CGTAGCAGGCCAATCTGGGTCACTCAAGGCTTGA	4.39	5.41	0.0881	-0.653	0.384	1.07	-0.642	1.47	-0.582	1.48

Sequence	PBM binding z-score [1]	PBM binding z-score [2]	PBM binding z-score [3]	PBM binding z-score [4]	PBM binding z-score [5]	PBM binding z-score [6]	PBM binding z-score [7]	PBM binding z-score [8]	PBM binding z-score [9]	PBM binding z-score [10]
CCTAGCAGGCCAATCTGGGTCAATCAAGGCTTGA	3.86	4.7	-0.527	-1.3	0.323	0.743	-0.691	2.06	-0.918	1.31
ATATGTAGGTTAGCTCGGGTCATTCAGACTAGGC	6.41	6.32	1.69	1.22	2.02	4.79	1.22	3.11	0.826	2.09
ACTAGCAGGCCAAGGGTCACCCAAGATTAGTCCG	1.04	4.15	0.826	-0.393	2.65	3.94	-0.00443	5.22	1.35	3.62
TCAGATAGGTAATACAGGTGAAAGTCGGCATCTA	2.72	1.82	0.894	0.382	0.675	0.557	0.387	0.619	1.19	0.567
AGTACGAGGGCAATGAGTTGATAGCACGGGTGGC	1.59	1.15	0.233	0.248	0.203	1.32	5.08	0.221	0.00797	2.08
TCTGGTAGATCAGCAGGTTAAGAAAGCTGGCCAA	0.973	-0.29	-0.344	-0.477	-0.534	-0.014	-0.669	0.363	-0.495	0.127
ATATGTAGGTTAAGTGTCATTCAGGTTGGTTCGC	7.37	7.34	2.11	2.12	1.85	1.87	0.52	2.1	1.63	1.99
CCTTACGGGTCACTGACAGGTTATCGCATTTGGA	3.47	3.69	0.381	0.623	2.57	3.78	-0.364	4.93	0.262	4.06
CGAACGAGGGCATGAGTAGATAGCAAATGCCGAT	2.5	2.07	-0.283	0.0377	0.101	0.0706	-0.112	0.0192	-0.164	1.85
ATCGAAAGGTCGAGGTGGGTATAGAGAAAGGGAA	0.271	1.55	0.846	1.16	2.17	2.99	0.988	3.5	1.9	4.34
AGAATGAGGTTATTAAGAGCAGGGAATTGCGGTC	2.93	2.39	0.24	-0.178	0.998	1.08	0.932	1.42	0.134	1.47
CCTATTAGTTGACCATAAGGGCAAACGAAGCTCG	0.266	0.555	0.151	0.588	1.58	0.75	0.863	1.02	1.31	1.52
TTACCAAGGTGAGCTGAGGGCGTTGATCCAACTC	1.02	1.45	0.0128	-0.0146	-0.525	3.08	-0.168	1.11	-0.757	1.1
ATCGAAAGGTCGTGTGGTGAGTATACAGAAAGGC	0.568	1.69	2.41	1.23	2.3	3.25	0.999	3.74	1.51	3.6
GGAACGAGGGCAACGTTGATAGCATCTGTCGACG	4.02	3.49	0.439	0.351	-0.132	0.282	-0.723	0.65	-0.381	2.32
ATATGTAGGTTAAGGGTCGTTCAGGTTGGTTCGC	7.55	7.66	3.39	1.59	2.62	3.64	2.22	3.78	2.01	2.33
CCTACTGGGCCACGAAAGGTCAATGATTCAGTGA	5.81	6.07	0.295	-0.781	2.45	4.54	0.206	4.68	0.747	4.09
TCTGCTAGGTCTGTTGGTCAGCTAACGAGCTGCC	0.324	0.208	0.17	0.0841	-1.76	-0.467	-0.379	-0.461	-1.79	0.107
CAAACTAGGGCACAGAGGTCAAAGTCCGTGCGTA	7.7	7.94	4.77	2.72	4.24	6.12	8.42	6.5	1.61	4.41
CAAACTAGGTCAAGAGGTCAAAGCCCGCTTCCCG	8.12	8.64	4.39	2.45	7.29	6.42	1.66	7.68	2.35	5.54
CCAGACAGGTGAAAGGTAACTGAGTCTGGTACGC	2.15	3.28	-0.148	-0.636	1.11	0.918	-0.224	1.83	0.0845	1.28
ACTTTCGGGTCAACGAGGTTATAGCACGCGTATA	3.31	4.16	1.8	1.14	2.32	5.37	6.97	4.91	1.53	4.29
GATACAGGGTTAGCTAGAGGCCAGAGTATGGAAA	-0.257	0.231	-0.237	-1.22	0.107	0.293	-0.052	0.625	-0.595	1.07
ACTTACGGGTCAACGAGGTTTTAGCACGCGTATA	3.23	3.96	0.283	0.441	2.07	4.02	-0.016	4.35	0.666	4.07
